# D2 PAM-1 – D2 dopamine receptor (human) potentiation; AID 485347; 340,000 compounds, 0.34% hits; potentiation, % at 10 µM; HEK293 T-REx D2, calcium flux, EC20 dopamine potentiation;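 active = potentiation over 3 SD above the plate norm, cut at about 30% in these data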; also: 0% is about no effect
# Target sequence (P14416 whole entry, looked up): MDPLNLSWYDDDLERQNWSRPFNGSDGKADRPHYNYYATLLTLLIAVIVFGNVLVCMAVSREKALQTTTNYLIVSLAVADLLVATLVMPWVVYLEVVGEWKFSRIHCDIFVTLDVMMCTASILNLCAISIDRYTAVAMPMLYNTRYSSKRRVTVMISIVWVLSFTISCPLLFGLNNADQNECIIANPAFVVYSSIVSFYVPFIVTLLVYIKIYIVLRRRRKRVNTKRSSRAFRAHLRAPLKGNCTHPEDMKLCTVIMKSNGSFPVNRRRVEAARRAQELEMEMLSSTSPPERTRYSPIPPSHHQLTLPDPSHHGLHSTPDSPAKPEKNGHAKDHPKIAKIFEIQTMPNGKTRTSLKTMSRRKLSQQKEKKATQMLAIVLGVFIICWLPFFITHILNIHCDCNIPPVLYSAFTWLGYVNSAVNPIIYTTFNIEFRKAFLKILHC
#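 Potentiation of an EC20 dopamine calcium response measured kinetically over 180 s, after a preceding 180 s compound-only read flagging agonists. Cells: inducible Hek293 Trex D2 line, 4000/well, cultured overnight at 30 C before dye loading.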
# D2 antagonist – antagonizes the human D2 dopamine receptor. 340,000 compounds, 2% hits. P14416. inhibition, % at 10 µM. HEK293 TREx D2 cells, calcium flux, dopamine EC80. AID 485344; in the data active = inhibition above about 30%; inactive = below that, where a call was filed; also: 0% is about no effect
#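 Calcium mobilization kinetics were recorded at 1 s intervals in tetracycline-induced HEK293 T-REx D2 cells, first for 180 s after compound addition and then 180 s after EC80 dopamine.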
# Apoferritin bind – binds horse apoferritin like a general anesthetic. P02791. apoferritin/1-aminoanthracene competitive binding, fluorescence. Potency, µM (top dose mostly 77.5 µM), for inactives: at the top dose activity change, negative = displacement, actives largely listed as inhibitors. 350,000 compounds, 0.074% hits. AID 485281; active = well fitted inhibition curve with a large enough effect; inconclusive = small, poorly fitted or top-dose-only effect; inactive = no such curve, though single readings can be large or run the other way; also: potency is read from the fitted curve at half-maximal effect; % is scaled to controls: 0 for no effect and ±100 for the full control effect; nearly all actives have a fitted effect of over 20% in size
#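 Horse-spleen apoferritin (10 uM) was mixed with 50% saturated 1-aminoanthracene in PBS, exposed to compounds for 10 min at room temperature, and read for fluorescence (ex 380 nm, em 535 nm). Competitive displacement was fitted with a four-parameter Hill equation.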
# D2 ag-1 – activates the human D2 dopamine receptor | P14416 | DiscoveRx PathHunter D2 beta-arrestin, luminescence, 90 min; 100% = 57 uM dopamine signal | activation, % (test concentration not listed) | 360,000 compounds, 0.084% hits; in the data active = activation above about 40%; inconclusive = between about 15% and that limit
#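 Agonist mode: compounds alone added to overnight-plated D2 PathHunter cells for 90 min at 37 C, with 57 uM final dopamine (EC100) defining full response. Beta-arrestin recruitment detected by chemiluminescent reagent, read after 1 h at ambient temperature.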
# D2 PAM-2 – positive allosteric modulators of human D2 dopamine receptor; potentiation, % (test concentration not listed); 360,000 compounds, 0.23% hits; DiscoveRx D2 beta-arrestin cells, luminescence, 90 min; 100% = 57 uM dopamine signal; in the data active = potentiation above about 50%; inconclusive = mostly about 30% to 49%
#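 PathHunter beta-arrestin assay in DiscoveRx D2 cells. Compounds were added with an EC20 of dopamine (50 nM final) for 90 min at 37 deg C. Luminescence was read 1 h after detection reagent, with 57 uM dopamine as the EC100 control.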
# D2 ag-2 – activates the human D2 dopamine receptor; HEK293 T-REx D2 cells, calcium flux agonist mode; AID 485358; 340,000 compounds, 0.53% hits; P14416; activation, % at 2 µM;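 active = activation over 3 SD above normal in the single-dose calcium agonist read, cut at about 30% in these data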; also: 0% is about no effect
#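 HEK293 Trex D2 cells, tetracycline-induced, o/n 30 C 5% CO2; no-wash Ca dye, RT 30–90 min; 10-cycle baseline, 23 nl cpd added, kinetic Ca read 180 s; agonist hits = positive Ca response.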
# Numbers without * were called inactive; ? = inconclusive; . = not tested or not shown. Sampled rows, rich in hits. Any-hit rate of the full collection: about 2.5%.
SMILES,D2 PAM-1,D2 antagonist,Apoferritin bind,D2 ag-1,D2 PAM-2,D2 ag-2
O=C(CCc1ccc(Oc2cc([N+](=O)[O-])cc([N+](=O)[O-])c2)cc1)NC1CCCC1,-4,5,-2%,?,3,0
CCN1CCN(Cc2ccc(OC)c(OCc3ccccc3)c2)CC1,-19,0,-9%,-2,-15,0
C=CCn1c(=O)[nH]c2nc3cc(N=CN(C)C)c(C)cc3nc2c1=O,4,-6,70%,-4,-11,30*
N#CC1=C(N)Oc2cc(O)c(Cl)cc2C1c1cccnc1 (stereo unspecified),0,-3,44%,4,-5,14
Cc1ccc(Cn2nc(C)c(C(=O)N3CCN(S(=O)(=O)/C=C/c4ccccc4)CC3)c2C)cc1,-10,-3,.,9,-5,0
COC(=O)c1ccccc1NC(=O)N1CCN(C/C=C/c2ccccc2)CC1,-7,35*,3%,2,-11,0
O=S1(=O)CC(O)C(NCc2ccco2)C1 (stereo unspecified),-6,34*,-9%,0,-11,1
NCCC(=O)N1c2ccccc2Sc2ccc(Cl)cc21,-13,48*,-5%,-5,-7,42*
COc1cc(S(=O)(=O)N2CCCCC2)ccc1NC(=O)c1ccncc1,3,37*,1%,-2,-2,0
O=C(CSc1ncnc2c1nnn2-c1ccc(F)cc1)NCC1CCCO1 (stereo unspecified),7,1,-13%,-3,-7,0
COc1cccc(CN2CCC(Oc3ccc(C(=O)N4CCCCC4)cc3)CC2)c1,-2,-9,-6%,-3,-18,0
CN1CCN(NC(=O)CSc2ccc(Cl)cc2Cl)CC1,3,46*,-2%,-2,-4,0
COC(CSc1ncnc2c1oc1nc3c(cc12)COC(C)(C)C3)OC,6,1,2%,-3,-14,0
COc1cccc(OCCNC(=O)Nc2cc(F)c(F)cc2Cl)c1,-5,-2,-8%,2,-5,-1
COc1ccc(C(CNC(=O)C(CCSC)NC(=O)c2ccccc2Cl)N2CCCC2)cc1 (stereo unspecified),-3,-4,.,-4,-21,-1
Cc1ccc(OCCCCN2CCCC(C)C2)c([N+](=O)[O-])c1 (stereo unspecified),-30,91*,-13%,-1,-23,-1
COC(=O)c1ccccc1NC(=O)CSc1nnc(-c2ccc(C)cc2)o1,31*,7,0%,.,.,1
COc1ccc(C(C)(C)C)cc1NC(=O)CCCn1c(=O)oc2ccccc21,-28,51*,-18%,-3,-22,-2
O=C(COC(=O)CSc1ccc(F)cc1)NCCCc1ccccc1,-12,1,.,-2,17,-2
COc1ccc(/C(C)=N/Nc2nccnc2Cl)cc1,10,36*,.,5,-5,0
COc1ccc(OC)c(CN2CCN(C(=O)c3ccc(F)cc3)CC2)c1,4,41*,-8%,-4,-27,1
Cc1nc(Cl)sc1C(=O)Nc1ccccc1,-2,-1,3%,-9,5,0
Cn1cc(C(=O)NCCN2CCN(c3cccc(Cl)c3)CC2)c2c3ccccc3n(C)c2c1=O,-20,5,-7%,0,-27,-1
Cc1ccc(C)c(CN2CCCNC2=O)c1,7,31*,?,-3,-8,2
Cc1ccc(C(=O)NCC(=O)OCC(=O)NC(C)c2ccccc2)s1 (stereo unspecified),1,5,-10%,-4,-12,0
Cc1ccc(NC(=O)c2cc(=O)n(Cc3ccccc3)c(=O)[nH]2)cc1C,9,34*,-1%,3,-5,.
CCn1nnnc1NCc1ccc(Cl)cc1,14,47*,-14%,0,-6,1
CCOC(=O)C(=NCCCN(C)C)NNc1ccc(Br)cc1,2,-1,-12%,5,-11,0
Oc1ccc2ccccc2c1C=Nc1cc(C(F)(F)F)ccc1N1CCCC1,11,6,-24%,7,55*,0
CCOC(=O)C1(CCOc2ccccc2)CCN(Cc2ccncc2)CC1,-15,-3,-9%,-7,-3,-1

# From PubChem
